Source: PubChem
NOMO-1 viab: NOMO-1 AML cell viability reduction, primary screen, STK33 inhibitor project, CellTiter-Glo luminescence | NOMO-1 AML viability, 72 h | inhibition, % (no concentration beside the values) | 37,000 compounds, 7.5% hits; in the data active = inhibition above about 80%; inconclusive = no clear call, values can overlap the other calls
STK33 kin inh: STK33 kinase inhibitors, primary screen, biochemical, luminescence, ADP-Glo, MBP substrate. Serine/threonine-protein kinase 33 (Homo sapiens), Q9BYT3. inhibition, % at 12.5 µM. 27,000 compounds, 0.44% hits. AID 2322, 2010; in the data active = inhibition above about 20%; inconclusive = no clear call, values can overlap the other calls
Target sequence (Q9BYT3 whole entry, looked up): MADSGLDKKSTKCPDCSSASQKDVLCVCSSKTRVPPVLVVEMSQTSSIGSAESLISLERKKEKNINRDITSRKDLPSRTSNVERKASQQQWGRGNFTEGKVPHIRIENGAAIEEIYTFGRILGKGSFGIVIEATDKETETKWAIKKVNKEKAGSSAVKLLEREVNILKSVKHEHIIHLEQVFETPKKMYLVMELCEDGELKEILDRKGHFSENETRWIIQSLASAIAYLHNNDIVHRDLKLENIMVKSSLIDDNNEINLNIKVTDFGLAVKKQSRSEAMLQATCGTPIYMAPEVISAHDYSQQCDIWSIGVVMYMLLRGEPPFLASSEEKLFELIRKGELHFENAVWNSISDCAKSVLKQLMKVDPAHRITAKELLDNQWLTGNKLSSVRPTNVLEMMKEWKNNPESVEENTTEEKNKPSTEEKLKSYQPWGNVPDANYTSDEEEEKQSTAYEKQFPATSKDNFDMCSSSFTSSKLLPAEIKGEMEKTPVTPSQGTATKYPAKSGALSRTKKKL
PD-1 reversal: activators reversing PD-1 mediated T-cell inhibition, primary screen, luminescence, primary human CD4 T cells, PD-L1 beads; CellTiter-Glo 96 h; 29,000 tested, under 10 active; activation, % (concentration not given with the values); call rule not given here
A number is an active result; i = inactive; ? = inconclusive; nt = not tested or not shown. The sample as a whole holds a higher share of hits than the screen did.

SMILES	NOMO-1 viab	STK33 kin inh	PD-1 reversal
C[C@@H]1CN([C@@H](C)CO)C(=O)c2cc(NC(=O)Nc3ccc4c(c3)OCO4)ccc2O[C@@H]1CN(C)S(=O)(=O)c1ccc(F)cc1	i	nt	i
Cn1c(SCC(=O)Nc2ccc3c(c2)OCCO3)nnc1-c1cnccn1	i	i	i
C[C@@H]1CCCCO[C@@H](CN(C)Cc2ccc(C(F)(F)F)cc2)[C@@H](C)CN([C@H](C)CO)C(=O)c2cc(NC(=O)C3CCCCC3)ccc2O1	108	i	i
C[C@H]1CN([C@@H](C)CO)C(=O)Cc2cc(NC(=O)Nc3ccc(C(F)(F)F)cc3)ccc2O[C@H]1CN(C)Cc1ccc(Oc2ccccc2)cc1	i	i	i
C[C@@H]1CN([C@@H](C)CO)C(=O)Cc2cc(NC(=O)Nc3ccc4c(c3)OCO4)ccc2O[C@@H]1CN(C)Cc1ccc(C(F)(F)F)cc1	94.6	nt	i
COc1ccc(NC(=O)Cn2nc(C)c([N+](=O)[O-])c2C)c(OC)c1	i	i	nt
C[C@@H]1CCCCO[C@@H](CN(C)Cc2ccc(C(=O)Nc3ccccc3N)cc2)[C@@H](C)CN([C@H](C)CO)C(=O)c2cc(NC(=O)C3CCCCC3)ccc2O1	123.4	nt	i
O=c1c(N2CCOCC2)nnc2sc3ccccc3n12	i	nt	i
COc1ccc(-n2nnnc2SCC(=O)Nc2cc(C)c(Cl)cc2OC)cc1	92.2	i	i
O=c1cc(-c2ccccc2)oc2ccccc12	i	i	i
COc1cccc2c1C(=O)c1c(O)c3c(c(O)c1C2=O)C[C@@](O)(C(=O)CO)C[C@@H]3O[C@H]1C[C@H](N)[C@H](O)[C@H](C)O1	98.6	i	i
O=C(/C=C/c1ccccc1)Oc1ccccc1	i	nt	i
Cc1cc(C)n2nc(SCC(=O)Nc3cccc([N+](=O)[O-])c3)nc2n1	i	i	i
C[C@@H]1CN([C@H](C)CO)C(=O)c2cccc(NC(=O)C3CC3)c2O[C@@H]1CN(C)Cc1ccc2c(c1)OCO2	i	nt	i
C[C@@H]1CCCCO[C@@H](CN(C)Cc2ccccc2)[C@@H](C)CN([C@H](C)CO)C(=O)c2cc(NC(=O)Cc3ccccc3)ccc2O1	i	i	i
C[C@H]1CN([C@@H](C)CO)C(=O)c2cccc(NC(=O)CCCCCC(=O)Nc3ccccc3N)c2O[C@@H]1CN(C)Cc1ccc2c(c1)OCO2	121	nt	i
Cc1cc(NC(=O)c2nn3c(C(F)(F)F)cc(-c4ccccc4)nc3c2Cl)n(-c2ccccc2)n1	i	i	i
CC#CC#C/C=C1\C=CC2(OC=CC2OC(=O)C=C(C)C)O1 (stereo unspecified)	nt	i	nt
N#Cc1cc2c(nc1SCCS(=O)(=O)c1nc3ccccc3s1)CCCC2	111.8	i	i
C[C@@H]1CN([C@@H](C)CO)C(=O)c2cccc(NC(=O)CCCCCC(=O)Nc3ccccc3N)c2O[C@H]1CN(C)S(=O)(=O)c1ccc(Cl)cc1	94.6	nt	i
COc1cc(=O)oc(C(C)C(C)O)c1CO (stereo unspecified)	i	i	i
C[C@H]1CN([C@@H](C)CO)C(=O)c2cc(NC(=O)Nc3ccc4c(c3)OCO4)ccc2O[C@@H]1CN(C)Cc1ccc(-c2ccccc2)cc1	112	i	i
O=C(CSc1nnnn1-c1ccccc1)Nc1ccc(Cl)c(C(=O)O)c1	i	i	i
C[C@H](CO)N1C[C@H](C)[C@H](CN(C)Cc2ccc(Oc3ccccc3)cc2)Oc2ccc(NC(=O)CCC(F)(F)F)cc2CC1=O	i	i	i
CC(C)c1ccc2oc(-c3ccc(Cl)c(NC(=O)COc4ccc([N+](=O)[O-])cc4)c3)nc2c1	110	i	i
SMILES	NOMO-1 viab	STK33 kin inh	PD-1 reversal
Cc1cccc(NC(=O)c2cc(NC(=O)CCC(=O)O)ccc2N2CCOCC2)c1	i	i	i
C[C@H](CO)N1C[C@H](C)[C@H](CN(C)S(=O)(=O)c2ccc(Cl)cc2)Oc2ccc(NC(=O)NC3CCCCC3)cc2CC1=O	119	i	nt
O=C(CN1C(=O)c2ccccc2S1(=O)=O)Nc1cccc(O)c1	i	i	i
Cn1ccnc1SCC(=O)Nc1cccc(F)c1	i	i	i
C[C@H](CO)N1C[C@H](C)[C@H](CN(C)Cc2ccc(C(=O)Nc3ccccc3N)cc2)Oc2c(NC(=O)c3ccncc3)cccc2C1=O	i	nt	i
C[C@H](CO)N1C[C@H](C)[C@H](CN(C)Cc2ccncc2)Oc2ccc(NC(=O)Nc3ccccc3)cc2C1=O	97.0	i	i
COc1ccc(S(=O)(=O)NCc2ccco2)cc1[N+](=O)[O-]	i	i	i
COc1ccc(-c2nn(C)c(=O)c3ccccc23)cc1CNC(=O)Nc1ccccc1	i	i	i
Cc1cc(=O)[nH]c(SC(C)C(=O)Nc2cccc(Cl)c2)n1 (stereo unspecified)	i	i	i
CSc1cccc(NC(=O)CSc2ncn(-c3ccccc3)n2)c1	i	i	i
C[C@@H]1CN([C@@H](C)CO)C(=O)c2cc(NC(=O)Nc3ccc4c(c3)OCO4)ccc2O[C@H]1CN(C)Cc1ccc(C(=O)Nc2ccccc2N)cc1	i	nt	i
C[C@H](CO)N1C[C@H](C)[C@H](CN(C)Cc2ccncc2)Oc2ccc(NC(=O)Nc3ccc(F)cc3)cc2CC1=O	i	i	i
COC(=O)c1cccc(NC(=O)C(C)Oc2ccc3c(C)cc(=O)oc3c2)c1 (stereo unspecified)	i	i	nt
CCC(=O)OCC(=O)[C@@]1(OC(=O)CC)[C@H](C)CC2C3C([C@@H](O)C[C@@]21C)[C@@]1(C)C=CC(=O)C=C1C[C@H]3Cl (stereo partly specified)	i	i	nt
COc1ccc(CN(C)C[C@H]2Oc3ccc(NC(=O)Nc4ccc(C(F)(F)F)cc4)cc3C(=O)N([C@@H](C)CO)C[C@@H]2C)cc1	113.2	nt	i
CC1CCC(C(C)C)C(NC(=O)c2cccc3ccccc23)C1 (stereo unspecified)	81.8	nt	i
COc1ccccc1CC(=O)Nc1ccc(-c2nc3ccccc3[nH]2)cc1	135.0	nt	i
N#Cc1c(SCC(=O)Nc2c(Cl)cccc2Cl)nc2c(c1-c1cccnc1)CCC2	i	i	i
C[C@H](CO)N1C[C@H](C)[C@@H](CN(C)Cc2ccc(C(=O)O)cc2)Oc2ccc(NC(=O)Nc3ccc(C(F)(F)F)cc3)cc2C1=O	i	nt	i
C[C@@H]1CN([C@@H](C)CO)C(=O)c2cc(NC(=O)Nc3ccc(C(F)(F)F)cc3)ccc2O[C@@H]1CN(C)S(=O)(=O)c1ccccc1	90	i	i
Cc1cc(C(=O)Nc2cccc3c2O[C@H](CN(C)Cc2ccc(C(=O)Nc4ccccc4N)cc2)[C@H](C)CN([C@@H](C)CO)C3=O)n(C)n1	128	nt	i
COC(=O)COc1cccc(NC(=O)c2ccc(-c3ccccc3)cc2)c1	112.6	i	i
CN1CCN(C(c2ccccc2)c2ccccc2)CC1	i	i	i
Cc1ccc(NC(=O)CSc2nc(O)c(C)c(=O)n2-c2ccccc2F)c(C)c1	i	i	i
COc1ccc(CN(C)C[C@@H]2Oc3ccc(NS(=O)(=O)c4ccc(Cl)cc4)cc3CC(=O)N([C@@H](C)CO)C[C@@H]2C)cc1	i	i	i
Cc1sc2c(c1C)CN(C(C)(C)C)CN2C(=O)c1ccccc1	i	nt	i
